The target in experiment [1] is Tyrosine-protein kinase SYK (Homo sapiens) (UniProt P43405). Particulars: at 1 µM.
Experiment [2] deals with T1, Tyrosine-protein kinase Tec (Homo sapiens) (UniProt P42680).
T1 sequence (whole entry): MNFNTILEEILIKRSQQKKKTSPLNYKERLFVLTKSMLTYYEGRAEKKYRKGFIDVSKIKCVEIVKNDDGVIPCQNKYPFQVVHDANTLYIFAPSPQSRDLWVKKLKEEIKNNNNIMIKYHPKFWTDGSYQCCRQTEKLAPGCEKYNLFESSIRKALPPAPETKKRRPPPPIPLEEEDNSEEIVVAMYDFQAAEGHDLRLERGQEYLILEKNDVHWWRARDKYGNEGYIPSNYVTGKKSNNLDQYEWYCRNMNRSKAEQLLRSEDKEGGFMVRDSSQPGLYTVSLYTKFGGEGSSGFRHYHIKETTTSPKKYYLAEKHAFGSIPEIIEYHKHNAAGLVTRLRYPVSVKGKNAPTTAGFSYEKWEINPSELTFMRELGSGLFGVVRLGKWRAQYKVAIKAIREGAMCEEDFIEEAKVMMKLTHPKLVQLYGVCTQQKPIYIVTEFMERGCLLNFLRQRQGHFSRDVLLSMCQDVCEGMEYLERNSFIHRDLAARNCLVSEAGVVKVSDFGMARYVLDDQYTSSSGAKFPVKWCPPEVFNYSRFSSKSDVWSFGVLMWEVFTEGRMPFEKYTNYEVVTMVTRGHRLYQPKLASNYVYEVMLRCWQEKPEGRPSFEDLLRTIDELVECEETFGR
Particulars: at 0.1 µM.

Experiment [3] concerns the target T1, Tyrosine-protein kinase Tec (Homo sapiens). Particulars: at 1 µM.
The target in experiment [4] is Angiopoietin-1 receptor (Homo sapiens) (UniProt Q02763). Particulars: at 0.1 µM.
For experiment [5] the target is unchanged. Particulars: at 1 µM.
For experiment [6], the target named is T2, Non-receptor tyrosine-protein kinase TNK1 (Homo sapiens) (UniProt Q13470).
T2 sequence (whole entry): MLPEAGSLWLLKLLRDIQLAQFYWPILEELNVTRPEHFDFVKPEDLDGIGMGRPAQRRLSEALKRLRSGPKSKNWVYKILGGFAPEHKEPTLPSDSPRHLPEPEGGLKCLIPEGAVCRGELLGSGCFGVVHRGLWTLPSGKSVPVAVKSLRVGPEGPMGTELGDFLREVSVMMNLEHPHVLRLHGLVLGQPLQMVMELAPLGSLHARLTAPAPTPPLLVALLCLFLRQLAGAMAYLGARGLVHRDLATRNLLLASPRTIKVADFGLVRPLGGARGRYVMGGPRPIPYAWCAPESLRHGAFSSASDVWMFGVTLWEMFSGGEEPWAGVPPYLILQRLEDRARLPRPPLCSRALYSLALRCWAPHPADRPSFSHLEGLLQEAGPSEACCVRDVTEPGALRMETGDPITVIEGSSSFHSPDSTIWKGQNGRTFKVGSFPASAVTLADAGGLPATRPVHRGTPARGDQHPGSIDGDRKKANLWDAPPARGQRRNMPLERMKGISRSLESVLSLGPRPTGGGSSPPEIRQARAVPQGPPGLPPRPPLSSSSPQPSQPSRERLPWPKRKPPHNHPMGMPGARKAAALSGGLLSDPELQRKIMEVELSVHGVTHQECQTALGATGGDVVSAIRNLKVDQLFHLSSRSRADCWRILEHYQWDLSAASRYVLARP
Particulars: at 0.1 µM.

Experiment [7] deals with T2, Non-receptor tyrosine-protein kinase TNK1 (Homo sapiens). Particulars: at 1 µM.
In experiment [8] the target is Activated CDC42 kinase 1 (Homo sapiens) (UniProt Q07912). Particulars: at 0.1 µM.
Experiment [9] has the same target. Particulars: at 1 µM.
Experiment [10] deals with High affinity nerve growth factor receptor (Homo sapiens) (UniProt P04629). Particulars: at 0.1 µM.
Experiment [11] has the same target. Particulars: at 1 µM.
Experiment [12] concerns the target BDNF/NT-3 growth factors receptor (Homo sapiens) (UniProt Q16620). Particulars: at 0.1 µM.
Experiment [13] shares this target. Particulars: at 1 µM.
For experiment [14], the target named is NT-3 growth factor receptor (Homo sapiens) (UniProt Q16288). Particulars: at 0.1 µM.
Experiment [15] has the same target. Particulars: at 1 µM.
The target in experiment [16] is T3, Tyrosine-protein kinase TXK (Homo sapiens) (UniProt P42681).
T3 sequence (whole entry): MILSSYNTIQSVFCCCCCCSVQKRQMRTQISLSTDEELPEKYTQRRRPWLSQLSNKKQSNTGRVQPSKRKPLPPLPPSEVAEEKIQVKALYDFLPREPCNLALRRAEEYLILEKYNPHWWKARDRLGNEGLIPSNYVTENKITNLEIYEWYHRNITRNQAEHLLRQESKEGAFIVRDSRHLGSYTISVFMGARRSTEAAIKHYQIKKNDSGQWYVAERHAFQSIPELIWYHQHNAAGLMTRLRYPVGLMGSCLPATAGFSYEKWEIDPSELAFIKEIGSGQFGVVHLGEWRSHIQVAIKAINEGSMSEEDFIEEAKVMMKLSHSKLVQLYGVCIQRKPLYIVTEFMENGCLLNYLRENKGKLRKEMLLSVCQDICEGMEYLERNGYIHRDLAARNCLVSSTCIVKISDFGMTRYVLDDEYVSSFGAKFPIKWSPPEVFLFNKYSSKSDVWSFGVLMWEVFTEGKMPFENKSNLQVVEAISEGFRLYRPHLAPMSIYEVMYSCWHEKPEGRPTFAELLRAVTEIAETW
Particulars: at 0.1 µM.

The target of experiment [17] is T3, Tyrosine-protein kinase TXK (Homo sapiens). Particulars: at 1 µM.
The target of experiment [18] is Non-receptor tyrosine-protein kinase TYK2 (Homo sapiens) (UniProt P29597). Particulars: at 0.1 µM.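 Further: each value is a mean of the inhibition readings.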
Experiment [19] concerns the target T4, Dual specificity protein kinase TTK (Homo sapiens) (UniProt P33981).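 Further: reported figures are mean TTK inhibition at 1 µM.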
T4 sequence (whole entry): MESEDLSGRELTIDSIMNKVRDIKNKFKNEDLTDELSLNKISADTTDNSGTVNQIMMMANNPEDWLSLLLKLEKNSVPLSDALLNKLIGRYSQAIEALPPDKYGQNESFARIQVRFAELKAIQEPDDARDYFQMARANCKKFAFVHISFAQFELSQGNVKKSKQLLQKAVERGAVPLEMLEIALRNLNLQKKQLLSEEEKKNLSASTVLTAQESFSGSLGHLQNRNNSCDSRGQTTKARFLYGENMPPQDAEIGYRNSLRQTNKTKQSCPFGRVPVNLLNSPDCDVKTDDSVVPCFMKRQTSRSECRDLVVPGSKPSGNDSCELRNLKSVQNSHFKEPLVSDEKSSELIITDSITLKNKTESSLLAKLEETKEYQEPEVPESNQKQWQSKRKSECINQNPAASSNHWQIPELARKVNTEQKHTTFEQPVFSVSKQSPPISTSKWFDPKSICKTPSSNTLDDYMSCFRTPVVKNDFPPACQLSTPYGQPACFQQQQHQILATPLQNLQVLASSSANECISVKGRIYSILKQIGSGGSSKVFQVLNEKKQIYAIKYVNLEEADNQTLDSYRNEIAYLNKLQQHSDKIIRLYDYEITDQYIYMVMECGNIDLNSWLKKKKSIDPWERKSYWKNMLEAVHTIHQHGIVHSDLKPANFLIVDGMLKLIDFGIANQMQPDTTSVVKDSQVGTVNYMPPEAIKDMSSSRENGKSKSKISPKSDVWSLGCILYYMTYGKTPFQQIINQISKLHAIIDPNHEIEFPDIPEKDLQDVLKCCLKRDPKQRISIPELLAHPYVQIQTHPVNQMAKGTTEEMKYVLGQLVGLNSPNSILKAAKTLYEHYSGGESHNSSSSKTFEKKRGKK
Particulars: at 1 µM.

For experiment [20], the target named is T5, Aurora kinase A (Homo sapiens) (UniProt O14965).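 Further: each reported value is a mean percent inhibition of Aurora-A.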
T5 sequence (whole entry): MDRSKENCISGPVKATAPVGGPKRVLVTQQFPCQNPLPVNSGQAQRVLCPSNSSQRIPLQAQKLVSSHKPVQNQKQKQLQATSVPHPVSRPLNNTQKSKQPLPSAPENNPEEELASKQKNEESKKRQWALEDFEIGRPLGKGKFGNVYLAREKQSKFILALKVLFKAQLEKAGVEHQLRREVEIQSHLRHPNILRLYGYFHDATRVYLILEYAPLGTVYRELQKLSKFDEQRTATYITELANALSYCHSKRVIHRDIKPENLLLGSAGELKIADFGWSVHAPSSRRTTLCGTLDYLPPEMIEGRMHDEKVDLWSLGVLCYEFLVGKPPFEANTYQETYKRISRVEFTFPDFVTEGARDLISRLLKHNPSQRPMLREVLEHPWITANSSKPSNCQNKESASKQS
Particulars: at 0.1 µM.

SMILES strings stand for the structures.

Angiopoietin-1 receptor (Homo sapiens), sequence (Q02763 whole entry): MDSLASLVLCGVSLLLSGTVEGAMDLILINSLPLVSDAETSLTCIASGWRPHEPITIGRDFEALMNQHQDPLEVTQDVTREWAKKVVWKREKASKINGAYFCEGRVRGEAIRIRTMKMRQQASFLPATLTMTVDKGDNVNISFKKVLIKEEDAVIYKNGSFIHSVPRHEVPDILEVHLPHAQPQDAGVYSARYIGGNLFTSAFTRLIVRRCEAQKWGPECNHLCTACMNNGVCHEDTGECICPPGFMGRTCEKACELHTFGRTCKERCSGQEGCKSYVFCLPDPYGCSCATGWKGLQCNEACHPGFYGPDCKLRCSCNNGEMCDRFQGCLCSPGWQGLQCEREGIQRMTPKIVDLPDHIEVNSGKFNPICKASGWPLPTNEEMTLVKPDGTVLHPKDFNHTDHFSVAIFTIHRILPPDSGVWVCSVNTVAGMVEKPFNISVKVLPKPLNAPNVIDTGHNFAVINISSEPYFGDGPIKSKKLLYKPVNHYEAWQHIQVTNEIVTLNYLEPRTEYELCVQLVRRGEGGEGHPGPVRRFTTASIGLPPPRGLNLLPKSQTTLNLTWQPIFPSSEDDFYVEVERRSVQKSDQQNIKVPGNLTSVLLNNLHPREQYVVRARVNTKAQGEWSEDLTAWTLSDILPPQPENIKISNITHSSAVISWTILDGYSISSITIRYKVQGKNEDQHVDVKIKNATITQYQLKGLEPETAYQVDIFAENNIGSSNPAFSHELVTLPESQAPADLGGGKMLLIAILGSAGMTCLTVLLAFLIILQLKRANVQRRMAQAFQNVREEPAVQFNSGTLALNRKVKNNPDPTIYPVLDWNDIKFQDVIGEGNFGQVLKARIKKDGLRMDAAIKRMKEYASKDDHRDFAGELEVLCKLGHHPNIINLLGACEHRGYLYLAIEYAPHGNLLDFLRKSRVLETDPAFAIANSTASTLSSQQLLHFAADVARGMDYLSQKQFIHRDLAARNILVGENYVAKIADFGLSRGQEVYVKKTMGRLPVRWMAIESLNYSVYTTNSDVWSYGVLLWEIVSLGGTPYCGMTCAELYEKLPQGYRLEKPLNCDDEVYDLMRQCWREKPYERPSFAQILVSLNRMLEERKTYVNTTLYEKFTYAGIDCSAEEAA
Non-receptor tyrosine-protein kinase TYK2 (Homo sapiens), sequence (P29597 whole entry): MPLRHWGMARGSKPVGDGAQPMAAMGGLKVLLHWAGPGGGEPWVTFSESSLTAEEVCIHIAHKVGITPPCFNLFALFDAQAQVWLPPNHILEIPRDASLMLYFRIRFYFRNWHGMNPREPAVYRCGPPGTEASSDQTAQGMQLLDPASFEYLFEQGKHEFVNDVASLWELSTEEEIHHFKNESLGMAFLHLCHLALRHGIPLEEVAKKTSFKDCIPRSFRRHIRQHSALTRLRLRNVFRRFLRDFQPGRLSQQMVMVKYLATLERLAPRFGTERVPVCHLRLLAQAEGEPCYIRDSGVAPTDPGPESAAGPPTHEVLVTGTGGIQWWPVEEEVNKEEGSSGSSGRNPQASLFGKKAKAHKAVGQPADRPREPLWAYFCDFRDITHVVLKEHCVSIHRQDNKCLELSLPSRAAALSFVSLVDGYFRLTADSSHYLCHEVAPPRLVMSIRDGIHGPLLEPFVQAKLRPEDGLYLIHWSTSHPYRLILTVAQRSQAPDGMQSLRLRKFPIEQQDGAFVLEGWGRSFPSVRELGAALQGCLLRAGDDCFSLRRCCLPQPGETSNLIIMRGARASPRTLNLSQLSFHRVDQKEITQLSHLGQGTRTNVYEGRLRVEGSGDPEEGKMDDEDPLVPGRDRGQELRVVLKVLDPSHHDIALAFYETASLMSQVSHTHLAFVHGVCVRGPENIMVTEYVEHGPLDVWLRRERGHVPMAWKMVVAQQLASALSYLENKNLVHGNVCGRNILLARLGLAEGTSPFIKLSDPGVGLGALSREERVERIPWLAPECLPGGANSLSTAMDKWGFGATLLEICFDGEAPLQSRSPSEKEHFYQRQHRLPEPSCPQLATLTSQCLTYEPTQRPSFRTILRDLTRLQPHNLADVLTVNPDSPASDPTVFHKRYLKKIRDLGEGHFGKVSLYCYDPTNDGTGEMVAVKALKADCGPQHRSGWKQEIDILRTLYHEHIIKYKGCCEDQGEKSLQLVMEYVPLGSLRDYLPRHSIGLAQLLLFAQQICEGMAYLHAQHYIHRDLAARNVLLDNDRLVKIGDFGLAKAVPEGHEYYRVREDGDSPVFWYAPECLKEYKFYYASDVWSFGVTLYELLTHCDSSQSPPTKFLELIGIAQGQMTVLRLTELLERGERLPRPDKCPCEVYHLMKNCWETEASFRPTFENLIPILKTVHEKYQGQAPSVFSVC
Activated CDC42 kinase 1 (Homo sapiens), sequence (Q07912 whole entry, looked up): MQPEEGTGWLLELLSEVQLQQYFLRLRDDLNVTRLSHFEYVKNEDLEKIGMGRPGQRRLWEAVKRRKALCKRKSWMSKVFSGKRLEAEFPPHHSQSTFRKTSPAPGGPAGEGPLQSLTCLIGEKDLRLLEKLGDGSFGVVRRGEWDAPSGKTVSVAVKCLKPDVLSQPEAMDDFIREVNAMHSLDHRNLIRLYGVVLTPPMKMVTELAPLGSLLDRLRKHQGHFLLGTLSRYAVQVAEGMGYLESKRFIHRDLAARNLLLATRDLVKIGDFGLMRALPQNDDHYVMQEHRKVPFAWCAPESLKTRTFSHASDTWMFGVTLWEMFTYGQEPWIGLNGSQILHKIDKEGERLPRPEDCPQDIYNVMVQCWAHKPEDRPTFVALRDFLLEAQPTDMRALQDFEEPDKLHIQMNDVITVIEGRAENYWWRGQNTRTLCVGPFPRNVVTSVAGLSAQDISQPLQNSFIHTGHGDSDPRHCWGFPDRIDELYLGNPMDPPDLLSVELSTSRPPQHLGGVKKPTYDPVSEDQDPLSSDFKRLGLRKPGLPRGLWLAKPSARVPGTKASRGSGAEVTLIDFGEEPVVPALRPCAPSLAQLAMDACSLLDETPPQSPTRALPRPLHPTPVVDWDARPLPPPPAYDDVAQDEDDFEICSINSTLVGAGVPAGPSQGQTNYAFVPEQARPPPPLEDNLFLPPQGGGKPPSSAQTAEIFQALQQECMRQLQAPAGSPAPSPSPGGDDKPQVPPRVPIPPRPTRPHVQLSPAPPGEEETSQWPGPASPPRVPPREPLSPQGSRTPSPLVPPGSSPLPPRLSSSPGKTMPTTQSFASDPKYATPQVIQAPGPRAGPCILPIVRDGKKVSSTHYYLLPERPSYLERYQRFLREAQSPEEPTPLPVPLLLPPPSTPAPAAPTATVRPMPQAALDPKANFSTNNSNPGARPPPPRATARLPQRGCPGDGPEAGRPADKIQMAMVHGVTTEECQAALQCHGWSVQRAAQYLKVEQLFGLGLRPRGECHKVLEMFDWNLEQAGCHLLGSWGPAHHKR
NT-3 growth factor receptor (Homo sapiens), sequence (Q16288 32-839 limits assumed): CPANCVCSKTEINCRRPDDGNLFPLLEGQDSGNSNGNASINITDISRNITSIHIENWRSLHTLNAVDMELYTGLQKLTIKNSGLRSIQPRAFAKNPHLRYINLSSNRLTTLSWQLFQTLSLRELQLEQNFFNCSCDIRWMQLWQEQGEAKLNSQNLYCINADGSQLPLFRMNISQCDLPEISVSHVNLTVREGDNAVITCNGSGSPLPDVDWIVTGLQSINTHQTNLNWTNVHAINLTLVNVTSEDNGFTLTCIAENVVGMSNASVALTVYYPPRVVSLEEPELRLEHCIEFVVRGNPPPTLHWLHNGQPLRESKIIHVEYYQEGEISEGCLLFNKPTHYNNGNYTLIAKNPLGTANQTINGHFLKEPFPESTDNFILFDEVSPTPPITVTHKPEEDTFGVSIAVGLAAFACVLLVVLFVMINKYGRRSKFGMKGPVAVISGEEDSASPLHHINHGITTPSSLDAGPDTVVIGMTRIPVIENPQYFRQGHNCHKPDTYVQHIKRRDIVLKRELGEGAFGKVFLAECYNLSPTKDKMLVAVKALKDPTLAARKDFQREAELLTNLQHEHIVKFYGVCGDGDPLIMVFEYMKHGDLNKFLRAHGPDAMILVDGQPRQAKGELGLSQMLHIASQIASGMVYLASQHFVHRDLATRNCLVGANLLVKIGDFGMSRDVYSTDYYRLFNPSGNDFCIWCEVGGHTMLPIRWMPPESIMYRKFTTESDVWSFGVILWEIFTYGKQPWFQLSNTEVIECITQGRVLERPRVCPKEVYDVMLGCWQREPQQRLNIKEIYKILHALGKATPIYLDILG
BDNF/NT-3 growth factors receptor (Homo sapiens), sequence (Q16620 32-822 limits assumed): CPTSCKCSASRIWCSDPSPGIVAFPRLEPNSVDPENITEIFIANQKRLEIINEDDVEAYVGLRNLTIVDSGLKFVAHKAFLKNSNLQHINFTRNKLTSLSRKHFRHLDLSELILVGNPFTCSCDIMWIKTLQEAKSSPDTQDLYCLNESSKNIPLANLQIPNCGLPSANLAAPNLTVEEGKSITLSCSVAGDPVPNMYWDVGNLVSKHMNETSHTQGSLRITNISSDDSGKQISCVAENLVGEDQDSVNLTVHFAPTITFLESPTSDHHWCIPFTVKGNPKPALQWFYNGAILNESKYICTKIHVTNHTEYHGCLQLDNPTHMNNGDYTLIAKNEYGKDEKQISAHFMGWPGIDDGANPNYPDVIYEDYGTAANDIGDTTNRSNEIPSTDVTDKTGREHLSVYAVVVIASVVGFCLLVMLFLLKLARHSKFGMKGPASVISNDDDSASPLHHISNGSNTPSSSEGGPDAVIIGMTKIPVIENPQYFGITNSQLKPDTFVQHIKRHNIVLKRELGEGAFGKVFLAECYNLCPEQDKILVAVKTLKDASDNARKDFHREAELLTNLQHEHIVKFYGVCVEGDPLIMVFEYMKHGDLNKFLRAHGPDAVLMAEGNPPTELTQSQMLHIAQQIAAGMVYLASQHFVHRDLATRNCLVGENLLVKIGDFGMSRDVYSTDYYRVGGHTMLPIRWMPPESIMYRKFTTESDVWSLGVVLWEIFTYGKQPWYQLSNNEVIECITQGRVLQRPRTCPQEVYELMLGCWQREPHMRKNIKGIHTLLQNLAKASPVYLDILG

Consider `NS(=O)(=O)c1cccc(-c2ccc3c(NC(=O)C4CC4)n[nH]c3c2)c1`, for which the inhibition was 0.39% in [1]; -1.67% in [2]; -2.6% in experiment [3]; 1.65% in experiment [4]; 3.55% in experiment [5]; -2.18% in experiment [6]. Further, the inhibition in experiment [7] was 2.91%; in [8], -0.31%; in experiment [9] it was 0.27%; in [10] it was 0.7%; in [11], 1.21%; in [12] it was 0.07%. Further, the inhibition is 2.04% in experiment [13]; 0.11% in [14]; 3.65% in [15]; -2.48% in experiment [16]; -2.41% in experiment [17]; 0.42% in experiment [18]. For the same compound, the inhibition in experiment [19] was 2.12%; in [20], -1.3%.
Consider `CCn1c(-c2nonc2N)nc2ccncc21`, for which the inhibition is 1.46% in [1]; 2.56% in experiment [2]; 3.46% in [3]; 2.16% in experiment [4]; 2.72% in [5]; 3.44% in experiment [6]. Moreover, the inhibition in experiment [7] was -5.95%; in [8] it was -0.95%; in experiment [9] it was -2.72%; in experiment [10], 0.03%; in experiment [11] it was -0.79%; in experiment [12] it was -1.44%. Also, the inhibition in experiment [13] was -3.63%; in [14] it was -2.79%; in experiment [15], -1.79%; in experiment [16], 0.17%; in [17] it was 3.88%; in experiment [18], 0.97%. In addition, the inhibition in experiment [19] stood at 6.38%; in experiment [20] it was 2.36%.
With `Nc1ncnc2occ(-c3ccc(NC(=O)Nc4cccc(C(F)(F)F)c4)cc3)c12`, the inhibition in experiment [2] turned out to be 1.64%; in experiment [3] it was 5.89%; in experiment [4], 56.4%; in experiment [5] it was 74.4%; in experiment [6], 7.73%; in experiment [7], 52.8%. In addition, the inhibition was 0.8% in experiment [8]; 1.54% in experiment [9]; 63.9% in experiment [10]; 96.5% in [11]; 59.4% in [12]; 91.1% in [13]. Further, the inhibition in [14] was 58.9%; in experiment [15] it was 88.9%; in experiment [16], -1.65%; in experiment [17], 5.17%; in experiment [18], -3.69%; in experiment [19], 18.1%. Also, the inhibition in experiment [20] was 9.27%.
Consider `CC1=C(C(=O)Nc2ccc3[nH]ncc3c2)C(c2ccc3ccccc3c2)CC(=O)N1` (centres undefined), for which the inhibition amounted to 2.59% in experiment [1]; 2.81% in experiment [2]; 9.73% in [3]; 3.02% in experiment [4]; 8.68% in experiment [5]; 3.25% in experiment [6]. Also, the inhibition in experiment [7] amounted to 22.4%; in [8], 2.91%; in [9], 20.3%; in [10], 3.43%; in [11], 2.53%; in [12], 1.18%. In addition, the inhibition in [13] is 4.38%; in experiment [14], 5.87%; in experiment [15], 5.78%; in experiment [16], 2.76%; in [17], 8.34%; in experiment [18], 0.09%. Also, the values for the inhibition in [19] and in experiment [20] were -0.04% and 7.34%, respectively.

For orientation: inhibition means the change of the read-out against control, counted positive when it falls.
